# Assay results reported in PubChem BioAssay (EPA / NIEHS).
# Results filed as inconclusive are left out. Activity calls are given as the source filed them. The calls were made as follows: active = hit-call score of the fitted dose curve at least 0.9, where 1 is the maximum; inconclusive = response in the unintended direction; inactive = score below 0.9.
# Read-out: ABC Transporter (ABCB1), ABCB1 (gene 5243)
# Assay: CLD_ABCB1_48hr: CellzDirect (CLD) Gene Expression Assay for ABC Transporter (ABCB1) at 48 hours (AID 2283695);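 as to AC50: potency for induction meaning increase of mRNA over DMSO vehicle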
# Procedure: CLD_48hr is a cell-based, multiplexed-readout assay that uses hepatocyte, a human liver primary cell, with measurements taken at 48 hours after chemical dosing in a 96-well plate.CLD_ABCB1_48hr is one of 16 assay component(s) measured or calculated from the CLD_48hr assay. It is designed to make measurements of mRNA induction, a form of inducible reporter, as detected with chemiluminescence signals by Quantitative Nuclease Protection Assay (qNPA) technology.Data from the assay component CLD_ABCB1_48hr was analyzed at the endpoint, CLD_ABCB1_48hr, in the positive analysis fitting direction relative to DMSO as the negative control and baseline of activity. Using a type of inducible reporter, gain-of-signal activity can be used to understand changes in the reporter gene as they relate to the gene ABCB1. Furthermore, this assay endpoint can be referred to as a primary readout. To generalize the intended target to other relatable targets, this assay endpoint is annotated to the transporter intended target family, where subfamily is ABC transporter.
# Human hepatocyte cultures were treated daily for two consecutive days with fresh dosing solutions containing appropriate concentrations of the 320 ToxCast chemicals (chemical identities were blinded to CellzDirect and other ToxCast collaborators), vehicle control (0.2% DMSO), and positive control inducers as summarized in Table 1. Due to the large number of treatment groups and chemicals examined, the ToxCast chemicals were divided into two groups (spanning two independent cultures of hepatocytes from separate donor preparations (Hu778: ToxCast plates 1 and 2; Hu776: ToxCast plates 3 and 4). Each preparation of human hepatocyte cultures was treated with respective vehicle control, medium only control, set of six positive controls/reference chemicals for the five hepatic receptor pathways, and a subset of eight of the ToxCast chemicals (indoxacarb, pyrithiobac-sodium, norflurazon, cyhalofop-butyl, methomyl, thiram, acetochlor, and propiconazole). These replicate data, coupled with internal replicates designed within the blinded ToxCast chemical library, provided additional data to evaluate interindividual differences between hepatocyte preparations and their potential impact on chemical profiles.Cell morphology and integrity were evaluated using phase-contrast microscopy as an indicator of hepatocyte cell health (Tyson & Green, 1987). Cultures for each treatment group (i.e., media, vehicle [0.2% DMSO], positive control inducers [multiple concentrations], and the ToxCast chemicals [multiple concentrations]) were observed and cell morphology was assessed relative to vehicle control cultures at each harvest time point (0, 6, 24, or 48 h). […] Images were evaluated at the conclusion of the study to assess changes in cell integrity and account for the effects of chemical exposure on uncharacteristic changes in concentration-dependent gene expression profiles. The results from these determinations of apparent cytotoxicity were annotated (yes/no) alongside the corresponding qNPA data for reference.At the conclusion of each treatment period, hepatocyte cultures (96-well) were washed with 1 volume of HBSS, lysed by addition of 25 ul ArrayPlate lysis buffer (HTG, Tucson, AZ), and 70 ul/well of Denaturation Oil, denatured by incubation at 95C for 10 min, and frozen at approximately -70C until analysis by nuclease protection assay (qNPA) (Roberts et al., 2007). For qNPA analysis, cell lysates were thawed at 50C for approximately 30 min, qNPA probes were added, and samples were incubated at 95C for 10 min to begin the detection process by denaturing the target RNA, dissociating the duplexes and secondary structure hybridization. At the conclusion of the hybridization period, S1 nuclease reagent was added to each sample to digest all nonprotected nucleotides at 50C for 60-90 min. […]
Structure (SMILES),outcome,AC50
Clc1cccc(C(Cl)(Cl)Cl)n1,inactive,–
CC(C)N1C(=O)N(c2ccccc2)CSC1=NC(C)(C)C,inactive,–
CC1(C)C(C=C(Cl)Cl)C1C(=O)OC(C#N)c1cccc(Oc2ccccc2)c1 (stereo not given),inactive,–
CC1(C)CCC(=Cc2ccc(Cl)cc2)C1(O)Cn1cncn1 (stereo not given),inactive,–
CCCCOCN(C(=O)CCl)c1c(CC)cccc1CC,inactive,–
CS(=O)(=O)c1ccc(C(=O)C2C(=O)CCCC2=O)c([N+](=O)[O-])c1,inactive,–
COCC(=O)N(c1c(C)cccc1C)C(C)C(=O)OC (stereo not given),inactive,–
N#CN=C1SCCN1Cc1ccc(Cl)nc1,inactive,–
CCCCC(O)(Cn1cncn1)c1ccc(Cl)cc1Cl (stereo not given),–,31.9 µM (active)
Cc1ccc(N=CN(C)C=Nc2ccc(C)cc2C)c(C)c1,inactive,–
CC(C)N1C(=O)c2ccccc2NS1(=O)=O,inactive,–
CC1(C)C(C(=O)OC(C#N)c2cccc(Oc3ccccc3)c2)C1(C)C (stereo not given),inactive,–
CCOc1nc(F)cc2nc(S(=O)(=O)Nc3c(Cl)cccc3Cl)nn12,inactive,–
CC(C)C1(C)N=C(c2ncccc2C(=O)O)NC1=O (stereo not given),inactive,–
COc1cc(OC)nc(NC(=O)NS(=O)(=O)c2ncccc2OCC(F)(F)F)n1,inactive,–
COP(=S)(OC)Oc1ccc([N+](=O)[O-])c(C)c1,inactive,–
CCCN(CC)CC1COC2(CCC(C(C)(C)C)CC2)O1 (stereo not given),inactive,–
COc1ccc(-c2ccccc2)cc1NNC(=O)OC(C)C,inactive,–
CCSC(=O)N1CCCCCC1,inactive,–
COCC(C)N(C(=O)CCl)c1c(C)csc1C (stereo not given),inactive,–

Structure (SMILES),outcome,AC50
CS(=O)(=O)c1cc(C(F)(F)F)ccc1C(=O)c1cnoc1C1CC1,inactive,–
COP(=O)(OC)O/C(C)=C/C(=O)N(C)C,inactive,–
CNC(=O)N(C)c1nnc(C(C)(C)C)s1,inactive,–
Cn1c(-c2ccccc2)cc(-c2ccccc2)[n+]1C,inactive,–
COC(=O)NS(=O)(=O)c1ccc(N)cc1,inactive,–
CO/N=C(/C1=NOCCO1)c1ccccc1Oc1ncnc(Oc2ccccc2Cl)c1F,inactive,–
CCCCC(C#N)(Cn1cncn1)c1ccc(Cl)cc1 (stereo not given),inactive,–
Cc1c(COC(=O)[C@@H]2[C@H](/C=C(\Cl)C(F)(F)F)C2(C)C)cccc1-c1ccccc1,inactive,–
CCCC(=NOCC)C1=C(O)CC(CC(C)SCC)CC1=O (stereo not given),inactive,–
OC(c1ccc(Cl)cc1)(c1ccc(Cl)cc1)C(Cl)(Cl)Cl,inactive,–
COC(=O)c1c(C(F)F)nc(C(F)(F)F)c(C2=NCCS2)c1CC(C)C,inactive,–
Cc1nc(N(C)C)nc(OC(=O)N(C)C)c1C,inactive,–
COC(=O)NC(=S)Nc1ccccc1NC(=S)NC(=O)OC,inactive,–
CCOc1cc(C(C)(C)C)ccc1C1COC(c2c(F)cccc2F)=N1 (stereo not given),inactive,–
Nc1c(Cl)c(F)nc(OCC(=O)O)c1Cl,inactive,–
CC1(C)CON(Cc2ccccc2Cl)C1=O,inactive,–
CCN(CC)C(=O)C(C)Oc1cccc2ccccc12 (stereo not given),inactive,–
COCc1cnc(C2=NC(C)(C(C)C)C(=O)N2)c(C(=O)O)c1 (stereo not given),inactive,–
O=C(Nc1ccccc1-c1ccc(Cl)cc1)c1cccnc1Cl,inactive,–
Clc1nc(Cl)nc(Nc2ccccc2Cl)n1,inactive,–
